B1: CCCA (dsDNA)
DNA 1: GCTATCTAGTGCTCAGTACGCACTGCCCAAGGAAACTTCTGGCAGGACCAGGTCATGAGATCGGAAGAGCACACGTCTGAACTCCAGTCA
DNA 2: TGACTGGAGTTCAGACGTGTGCTCTTCCGATCTCATGACCTGGTCCTGCCAGAAGTTTCCTTGGGCAGTGCGTACTGAGCACTAGATAGC
RNA: AAUUUCUACUCUUGUAGAUAGGAAACUUCUGGCAGGACC
B2: GCGC (dsDNA)
DNA 1: GCTATCTAGTGCTCAGTACGCACTGGCGCAGGAAACTTCTGGCAGGACCAGGTCATGAGATCGGAAGAGCACACGTCTGAACTCCAGTCA
DNA 2: TGACTGGAGTTCAGACGTGTGCTCTTCCGATCTCATGACCTGGTCCTGCCAGAAGTTTCCTGCGCCAGTGCGTACTGAGCACTAGATAGC
RNA: AAUUUCUACUCUUGUAGAUAGGAAACUUCUGGCAGGACC
B3: CCCG (dsDNA)
DNA 1: GCTATCTAGTGCTCAGTACGCACTGCCCGAGGAAACTTCTGGCAGGACCAGGTCATGAGATCGGAAGAGCACACGTCTGAACTCCAGTCA
DNA 2: TGACTGGAGTTCAGACGTGTGCTCTTCCGATCTCATGACCTGGTCCTGCCAGAAGTTTCCTCGGGCAGTGCGTACTGAGCACTAGATAGC
RNA: AAUUUCUACUCUUGUAGAUAGGAAACUUCUGGCAGGACC
B4: GATC (dsDNA)
DNA 1: GCTATCTAGTGCTCAGTACGCACTGGATCAGGAAACTTCTGGCAGGACCAGGTCATGAGATCGGAAGAGCACACGTCTGAACTCCAGTCA
DNA 2: TGACTGGAGTTCAGACGTGTGCTCTTCCGATCTCATGACCTGGTCCTGCCAGAAGTTTCCTGATCCAGTGCGTACTGAGCACTAGATAGC
RNA: AAUUUCUACUCUUGUAGAUAGGAAACUUCUGGCAGGACC
B5: GTCA (dsDNA)
DNA 1: GCTATCTAGTGCTCAGTACGCACTGGTCAAGGAAACTTCTGGCAGGACCAGGTCATGAGATCGGAAGAGCACACGTCTGAACTCCAGTCA
DNA 2: TGACTGGAGTTCAGACGTGTGCTCTTCCGATCTCATGACCTGGTCCTGCCAGAAGTTTCCTTGACCAGTGCGTACTGAGCACTAGATAGC
RNA: AAUUUCUACUCUUGUAGAUAGGAAACUUCUGGCAGGACC
B6: GGCG (dsDNA)
DNA 1: GCTATCTAGTGCTCAGTACGCACTGGGCGAGGAAACTTCTGGCAGGACCAGGTCATGAGATCGGAAGAGCACACGTCTGAACTCCAGTCA
DNA 2: TGACTGGAGTTCAGACGTGTGCTCTTCCGATCTCATGACCTGGTCCTGCCAGAAGTTTCCTCGCCCAGTGCGTACTGAGCACTAGATAGC
RNA: AAUUUCUACUCUUGUAGAUAGGAAACUUCUGGCAGGACC
B7: GGGG (dsDNA)
DNA 1: GCTATCTAGTGCTCAGTACGCACTGGGGGAGGAAACTTCTGGCAGGACCAGGTCATGAGATCGGAAGAGCACACGTCTGAACTCCAGTCA
DNA 2: TGACTGGAGTTCAGACGTGTGCTCTTCCGATCTCATGACCTGGTCCTGCCAGAAGTTTCCTCCCCCAGTGCGTACTGAGCACTAGATAGC
RNA: AAUUUCUACUCUUGUAGAUAGGAAACUUCUGGCAGGACC
B8: CGTT (dsDNA)
DNA 1: GCTATCTAGTGCTCAGTACGCACTGCGTTAGGAAACTTCTGGCAGGACCAGGTCATGAGATCGGAAGAGCACACGTCTGAACTCCAGTCA
DNA 2: TGACTGGAGTTCAGACGTGTGCTCTTCCGATCTCATGACCTGGTCCTGCCAGAAGTTTCCTAACGCAGTGCGTACTGAGCACTAGATAGC
RNA: AAUUUCUACUCUUGUAGAUAGGAAACUUCUGGCAGGACC
B9: GTAA (dsDNA)
DNA 1: GCTATCTAGTGCTCAGTACGCACTGGTAAAGGAAACTTCTGGCAGGACCAGGTCATGAGATCGGAAGAGCACACGTCTGAACTCCAGTCA
DNA 2: TGACTGGAGTTCAGACGTGTGCTCTTCCGATCTCATGACCTGGTCCTGCCAGAAGTTTCCTTTACCAGTGCGTACTGAGCACTAGATAGC
RNA: AAUUUCUACUCUUGUAGAUAGGAAACUUCUGGCAGGACC
B10: GTAT (dsDNA)
DNA 1: GCTATCTAGTGCTCAGTACGCACTGGTATAGGAAACTTCTGGCAGGACCAGGTCATGAGATCGGAAGAGCACACGTCTGAACTCCAGTCA
DNA 2: TGACTGGAGTTCAGACGTGTGCTCTTCCGATCTCATGACCTGGTCCTGCCAGAAGTTTCCTATACCAGTGCGTACTGAGCACTAGATAGC
RNA: AAUUUCUACUCUUGUAGAUAGGAAACUUCUGGCAGGACC
B11: GTGC (dsDNA)
DNA 1: GCTATCTAGTGCTCAGTACGCACTGGTGCAGGAAACTTCTGGCAGGACCAGGTCATGAGATCGGAAGAGCACACGTCTGAACTCCAGTCA
DNA 2: TGACTGGAGTTCAGACGTGTGCTCTTCCGATCTCATGACCTGGTCCTGCCAGAAGTTTCCTGCACCAGTGCGTACTGAGCACTAGATAGC
RNA: AAUUUCUACUCUUGUAGAUAGGAAACUUCUGGCAGGACC
B12: CTAT (dsDNA)
DNA 1: GCTATCTAGTGCTCAGTACGCACTGCTATAGGAAACTTCTGGCAGGACCAGGTCATGAGATCGGAAGAGCACACGTCTGAACTCCAGTCA
DNA 2: TGACTGGAGTTCAGACGTGTGCTCTTCCGATCTCATGACCTGGTCCTGCCAGAAGTTTCCTATAGCAGTGCGTACTGAGCACTAGATAGC
RNA: AAUUUCUACUCUUGUAGAUAGGAAACUUCUGGCAGGACC
B13: CTAG (dsDNA)
DNA 1: GCTATCTAGTGCTCAGTACGCACTGCTAGAGGAAACTTCTGGCAGGACCAGGTCATGAGATCGGAAGAGCACACGTCTGAACTCCAGTCA
DNA 2: TGACTGGAGTTCAGACGTGTGCTCTTCCGATCTCATGACCTGGTCCTGCCAGAAGTTTCCTCTAGCAGTGCGTACTGAGCACTAGATAGC
RNA: AAUUUCUACUCUUGUAGAUAGGAAACUUCUGGCAGGACC
B14: GCCA (dsDNA)
DNA 1: GCTATCTAGTGCTCAGTACGCACTGGCCAAGGAAACTTCTGGCAGGACCAGGTCATGAGATCGGAAGAGCACACGTCTGAACTCCAGTCA
DNA 2: TGACTGGAGTTCAGACGTGTGCTCTTCCGATCTCATGACCTGGTCCTGCCAGAAGTTTCCTTGGCCAGTGCGTACTGAGCACTAGATAGC
RNA: AAUUUCUACUCUUGUAGAUAGGAAACUUCUGGCAGGACC
B15: CTCT (dsDNA)
DNA 1: GCTATCTAGTGCTCAGTACGCACTGCTCTAGGAAACTTCTGGCAGGACCAGGTCATGAGATCGGAAGAGCACACGTCTGAACTCCAGTCA
DNA 2: TGACTGGAGTTCAGACGTGTGCTCTTCCGATCTCATGACCTGGTCCTGCCAGAAGTTTCCTAGAGCAGTGCGTACTGAGCACTAGATAGC
RNA: AAUUUCUACUCUUGUAGAUAGGAAACUUCUGGCAGGACC
B16: CTGT (dsDNA)
DNA 1: GCTATCTAGTGCTCAGTACGCACTGCTGTAGGAAACTTCTGGCAGGACCAGGTCATGAGATCGGAAGAGCACACGTCTGAACTCCAGTCA
DNA 2: TGACTGGAGTTCAGACGTGTGCTCTTCCGATCTCATGACCTGGTCCTGCCAGAAGTTTCCTACAGCAGTGCGTACTGAGCACTAGATAGC
RNA: AAUUUCUACUCUUGUAGAUAGGAAACUUCUGGCAGGACC

Target: dAsCas12a E174R (Acidaminococcus sp., UniProt U2UMQ6 1-1307, E174R;D908A;E993A;D1235A)
Test: Spec-seq (native PAGE EMSA with sequencing of bound and unbound); 25 mM Tris-HCl pH 7.4, 150 mM KCl, 5 mM MgCl2, 10% glycerol, 1 mM DTT, 40 ng/uL salmon sperm DNA; 400 nM Cas12a, 480 nM crRNA, 50 nM library, 37 C 1 h; native PAGE at room temperature; high values mean tight binding
Conditions: protein: recombinant
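Note: relative affinity from the bound to unbound sequence frequency ratio in Spec-seq.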

Row | Binder | binding signal
1 | B1 | -8.63 lnKA
2 | B2 | -8.88 lnKA
3 | B3 | -8.56 lnKA
4 | B4 | -8.27 lnKA
5 | B5 | -8.52 lnKA
6 | B6 | -8.97 lnKA
7 | B7 | -8.85 lnKA
8 | B8 | -8.95 lnKA
9 | B9 | -9 lnKA
10 | B10 | -8.95 lnKA
11 | B11 | -8.98 lnKA
12 | B12 | -8.81 lnKA
13 | B13 | -8.81 lnKA
14 | B14 | -8.91 lnKA
15 | B15 | -8.73 lnKA
16 | B16 | -8.89 lnKA

Target: dAsCas12a S542R (Acidaminococcus sp., UniProt U2UMQ6 1-1307, S542R;D908A;E993A;D1235A)
Test: as above
Conditions: protein: recombinant

Row | Binder | binding signal
17 | B1 | -6.21 lnKA
18 | B2 | -8.38 lnKA
19 | B3 | -6.18 lnKA
20 | B4 | -8.34 lnKA
21 | B5 | -6.38 lnKA
22 | B6 | -8.43 lnKA
23 | B8 | -8.31 lnKA
24 | B9 | -8.01 lnKA
25 | B10 | -8.41 lnKA
26 | B11 | -8.4 lnKA
27 | B12 | -8.52 lnKA
28 | B13 | -8.57 lnKA
29 | B14 | -6.67 lnKA
30 | B15 | -7.58 lnKA
31 | B16 | -8.52 lnKA

Target: d-enCas12a (Acidaminococcus sp., UniProt U2UMQ6 1-1307, E174R;S542R;K548R;D908A;E993A;D1235A)
Test: as above
Conditions: protein: recombinant

Row | Binder | binding signal
32 | B1 | -3.48 lnKA
33 | B2 | -5.81 lnKA
34 | B3 | -4.37 lnKA
35 | B4 | -3.86 lnKA
36 | B5 | -2.71 lnKA
37 | B6 | -5.65 lnKA
38 | B7 | -5.75 lnKA
39 | B8 | -5.2 lnKA
40 | B9 | -5.51 lnKA
41 | B10 | -5.69 lnKA
42 | B11 | -5.24 lnKA
43 | B12 | -5.65 lnKA
44 | B13 | -5.78 lnKA
45 | B14 | -4.72 lnKA
46 | B15 | -3.44 lnKA
47 | B16 | -5.79 lnKA

Target: d-enCas12a-Ultra (Acidaminococcus sp., UniProt U2UMQ6 1-1307, E174R;S542R;K548R;M537R;F870L;D908A;E993A;D1235A)
Test: as above
Conditions: protein: recombinant

Row | Binder | binding signal
48 | B1 | -0.7 lnKA
49 | B2 | -3.32 lnKA
50 | B3 | -0.97 lnKA
51 | B4 | -1.57 lnKA
52 | B5 | -0.526 lnKA
53 | B6 | -2.64 lnKA
54 | B7 | -3.49 lnKA
55 | B8 | -2.1 lnKA
56 | B9 | -3.27 lnKA
57 | B10 | -3.33 lnKA
58 | B11 | -2.1 lnKA
59 | B12 | -3.31 lnKA
60 | B13 | -3.2 lnKA
61 | B14 | -1.33 lnKA
62 | B15 | -0.714 lnKA
63 | B16 | -3.21 lnKA

— paper PMC8222333, “AsCas12a ultra nuclease facilitates the rapid generation of therapeutic cell medicines”
